Assay in all cases: NCI-60 one-dose screen, 48 h (100 = growth as untreated, 0 = no growth, -100 = all killed)
One assay relates to NCI-H23 lung. The settings on record: 10 µM unless noted.
For the next assay, the system named is NCI-H226 lung. The settings on record: 10 µM unless noted.
For the next assay, the system named is NCI-H322M lung. The settings on record: 10 µM unless noted.
A further assay deals with HOP-62 NSCLC. The following applies: 10 µM unless noted.
Another assay deals with NCI-H460 lung. The settings on record: 10 µM unless noted.
Another assay deals with HOP-92 NSCLC. The following applies: 10 µM unless noted.
Another assay deals with NCI-H522 lung. The following applies: 10 µM unless noted.
A further assay deals with A549/ATCC NSCLC. The following applies: 10 µM unless noted.
A further assay has as its system 786-0 renal. The settings on record: 10 µM unless noted.
The test system of another assay is COLO 205 colon. The following applies: 10 µM unless noted.
The test system of the next assay is DU-145 prostate. The following applies: 10 µM unless noted.
A further assay relates to K-562 leukemia. The settings on record: 10 µM unless noted.
Another assay deals with MALME-3M melanoma. The following applies: 10 µM unless noted.
A further assay has as its system MDA-MB-231 breast. The following applies: 10 µM unless noted.
A further assay relates to RXF 393 renal. The settings on record: 10 µM unless noted.
For the next assay, the system named is SF-268 CNS. The settings on record: 10 µM unless noted.
Another assay deals with SF-295 CNS. The following applies: 10 µM unless noted.
In a further assay the test system is SF-539 CNS. The following applies: 10 µM unless noted.
The test system of another assay is UACC-257 melanoma. The following applies: 10 µM.
For another assay, the system named is M14 melanoma. The following applies: 10 µM unless noted.

SMILES strings stand for the structures. The panel holds about 83,000 compounds, 20% with a hit somewhere; the sample as a whole holds those more often.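 Treatment: one concentration, 48 hours, 96-well format. Scoring: percent growth, with anything below 10 considered active.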 Values without a mark were called inactive. Calls of active or inactive are those of the source.

For `CCc1ccc(NC(=O)N[C@@H](Cc2cccc(F)c2)C(=O)N[C@@H]2C(=O)N3CCC[C@H]3C(=O)N3CCCC[C@H]3C(=O)N[C@@H](CO)C(=O)N3C[C@H](C)C[C@H]3C(=O)O[C@H]2C)c(F)c1`, the growth is 32.9% with NCI-H23 lung; -1.86% (active) with NCI-H226 lung; 51.1% with NCI-H322M lung; 37.8% in the assay on HOP-62 NSCLC; 14.4% in the assay with NCI-H460 lung; 2.76% (active) with HOP-92 NSCLC. Besides, the growth with NCI-H522 lung was 20.1%; in the assay with A549/ATCC NSCLC, 36.3%; in the assay with 786-0 renal it was 44.1%; in the assay on COLO 205 colon, -50.4% (active); with DU-145 prostate it was 26.9%; with K-562 leukemia it was 20.1%. The growth with MALME-3M melanoma was 41.5%; in the assay with MDA-MB-231 breast, 35.2%; in the assay on RXF 393 renal, -11.7% (active); with SF-268 CNS it was 30.6%; with SF-295 CNS it was 15.8%; with SF-539 CNS, 39.8%. The growth in the assay on UACC-257 melanoma is 16%; in the assay with M14 melanoma it was 21.4%.
`c1ccc(-c2c(-c3ccccc3)[n+](Cc3ccc4ccccc4c3)c(-c3ccccc3)n2Cc2ccc3ccccc3c2)cc1`: the growth was -81% (active) with NCI-H23 lung; -66.8% (active) in the assay with NCI-H226 lung; -97% (active) with NCI-H322M lung; -66.9% (active) in the assay with HOP-62 NSCLC; -75.6% (active) in the assay on NCI-H460 lung; -89.8% (active) in the assay on HOP-92 NSCLC. For the same compound, the growth with NCI-H522 lung was -76.2% (active); in the assay with A549/ATCC NSCLC, -74.3% (active); in the assay with 786-0 renal it was -76.9% (active); in the assay on COLO 205 colon it was -57.8% (active); in the assay on DU-145 prostate, -92.6% (active); with K-562 leukemia, -30.9% (active). Moreover, the growth was -82.5% (active) with MALME-3M melanoma; -85.6% (active) in the assay with MDA-MB-231 breast; -91.9% (active) in the assay with RXF 393 renal; -73.5% (active) in the assay on SF-268 CNS; -91.3% (active) in the assay on SF-295 CNS; -90% (active) with SF-539 CNS. For the same compound, the growth with UACC-257 melanoma was -56.6% (active); with M14 melanoma, -72% (active).
For `CN1CCN(c2nc(-c3csc(-c4ccncc4)n3)cc3ccccc23)CC1`, the growth was 71.8% with NCI-H23 lung; 98.1% in the assay on NCI-H226 lung; 82.1% with NCI-H322M lung; 85% in the assay with HOP-62 NSCLC; 78.2% with NCI-H460 lung; 15.3% with HOP-92 NSCLC. Also, the growth with NCI-H522 lung was 55.7%; in the assay on A549/ATCC NSCLC it was 71.1%; in the assay with 786-0 renal it was 65.7%; in the assay on COLO 205 colon it was 39.6%; in the assay with DU-145 prostate, 65.3%; with K-562 leukemia, 11%. Further, the growth was 30.7% in the assay on MALME-3M melanoma; 63% with MDA-MB-231 breast; -26.5% (active) with RXF 393 renal; 72.8% with SF-268 CNS; 45.8% with SF-295 CNS; 52.6% with SF-539 CNS. The growth with UACC-257 melanoma was -1.71% (active); with M14 melanoma it was -18.5% (active).
Regarding `O=C1/C(=C/c2ccc([N+](=O)[O-])cc2)SC(=Nc2ccccc2)N1Nc1ccccc1`, the growth was 60.5% with NCI-H23 lung; 85.1% in the assay on NCI-H226 lung; 60.9% with NCI-H322M lung; 97.1% in the assay on HOP-62 NSCLC; 50.9% in the assay with NCI-H460 lung; 108% in the assay on HOP-92 NSCLC. Also, the growth in the assay with NCI-H522 lung is 58.1%; in the assay on A549/ATCC NSCLC, 71.5%; in the assay on 786-0 renal, 66.4%; with COLO 205 colon, 92.6%; in the assay with DU-145 prostate, 63.5%; in the assay on K-562 leukemia it was 17.8%. Further, the growth is 90.3% with MALME-3M melanoma; 54.7% with MDA-MB-231 breast; 58.9% with RXF 393 renal; 73% in the assay on SF-268 CNS; 87.1% in the assay on SF-295 CNS; 65.1% in the assay on SF-539 CNS. The growth was 89.7% in the assay with UACC-257 melanoma and 80.1% in the assay on M14 melanoma.
Consider `CCOC(=O)/C(F)=C/C1CC1CCc1cccc(C(F)(F)F)c1` (stereo not given), for which the growth was 101% in the assay with NCI-H23 lung; 102% with NCI-H226 lung; 106% in the assay with NCI-H322M lung; 98.3% in the assay with HOP-62 NSCLC; 111% in the assay with NCI-H460 lung; 116% in the assay on HOP-92 NSCLC. Besides, the growth with NCI-H522 lung is 100%; in the assay with A549/ATCC NSCLC it was 107%; in the assay with 786-0 renal it was 103%; with COLO 205 colon, 103%; in the assay with DU-145 prostate, 110%; in the assay on K-562 leukemia, 111%. The growth is 106% with MALME-3M melanoma; 107% with MDA-MB-231 breast; 129% with RXF 393 renal; 105% in the assay with SF-268 CNS; 99.6% in the assay with SF-295 CNS; 99.4% with SF-539 CNS. Moreover, the growth was 111% in the assay with UACC-257 melanoma and 98.9% with M14 melanoma.
On to `CCc1ccc(NC(=O)N[C@@H](Cc2cccc(C)c2)C(=O)N[C@@H]2C(=O)N3CCC[C@H]3C(=O)N3CCCC[C@H]3C(=O)N[C@@H](CO)C(=O)N3C[C@H](C)C[C@H]3C(=O)O[C@H]2C)c(F)c1`, for which the growth is 34.4% in the assay on NCI-H23 lung; -4.68% (active) with NCI-H226 lung; 49.9% with NCI-H322M lung; 30.5% in the assay on HOP-62 NSCLC; 12.5% with NCI-H460 lung; -0.374% (active) with HOP-92 NSCLC. For the same compound, the growth with NCI-H522 lung is 21%; with A549/ATCC NSCLC, 27.9%; in the assay with 786-0 renal, 40.8%; in the assay on COLO 205 colon, -36% (active); in the assay on DU-145 prostate, 25.3%; in the assay with K-562 leukemia it was 27%. Moreover, the growth in the assay with MALME-3M melanoma was 37.3%; with MDA-MB-231 breast, 33.9%; in the assay with RXF 393 renal, -9.15% (active); in the assay with SF-268 CNS, 30.1%; in the assay on SF-295 CNS, 12.8%; in the assay with SF-539 CNS, 37.5%. Besides, the growth with UACC-257 melanoma was 15%; with M14 melanoma it was 23.7%.
For `C/C=C/C=C1\C[C@H]2CO[C@H](O2)C1=O`, the growth in the assay on NCI-H23 lung is 93.9%; in the assay with NCI-H226 lung it was 94.9%; in the assay with NCI-H322M lung, 93.7%; in the assay on HOP-62 NSCLC, 96.9%; in the assay with NCI-H460 lung, 104%; in the assay with HOP-92 NSCLC, 96.4%. Also, the growth with NCI-H522 lung is 95.6%; with A549/ATCC NSCLC it was 98.2%; with 786-0 renal it was 102%; with COLO 205 colon, 117%; in the assay on DU-145 prostate it was 106%; in the assay on K-562 leukemia, 56.8%. In addition, the growth is 102% in the assay on MALME-3M melanoma; 105% with MDA-MB-231 breast; 104% in the assay on RXF 393 renal; 105% with SF-268 CNS; 106% in the assay with SF-295 CNS; 102% in the assay on SF-539 CNS. For the same compound, the growth is 90.8% in the assay on UACC-257 melanoma and 85.4% with M14 melanoma.
Take `COc1cc2oc(-c3cccc(NC(=O)c4cc(NC(=O)[C@H](C)NC(=O)OC(C)(C)C)ccc4C)c3)cc(=O)c2c(OC)c1OC`: the growth with NCI-H23 lung is 63.8%; with NCI-H226 lung, 80.6%; in the assay on NCI-H322M lung, 86.2%; in the assay on HOP-62 NSCLC, 84.5%; with NCI-H460 lung it was 61.5%; in the assay with HOP-92 NSCLC, -0.546% (active). The growth in the assay on NCI-H522 lung was 72.2%; in the assay on A549/ATCC NSCLC, 80.5%; in the assay on 786-0 renal, 77.5%; in the assay with COLO 205 colon, 67.7%; in the assay with DU-145 prostate it was 62.2%; with K-562 leukemia, 47.4%. The growth was 92.5% with MALME-3M melanoma; 65.1% in the assay on MDA-MB-231 breast; 67.7% with RXF 393 renal; 79.4% in the assay with SF-268 CNS; 65.5% in the assay with SF-295 CNS; 79.4% in the assay with SF-539 CNS. Besides, the growth is 118% in the assay on UACC-257 melanoma and 97.9% with M14 melanoma.

Source of the values: PubChem BioAssay (NCI).
